In PubChem BioAssay AID1159580 (chemical genetic matrix, 2015):
The whole screen tested about 5,500 compounds, of which about 2,000 (36%) were called active. Roughly 18% stayed inconclusive and do not appear here. No stated cut-off is given here; in the data, active means normalized growth mostly below about 0.91 (no sharp cut-off); inconclusive means no clear call, values can overlap the other calls; inactive means mostly above about 0.92. The list shows a part of the results.

Experiment: chemical genetic growth profiling, strain panel (AID 1159580);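 further: tested at 20 µM; growth read once vehicle control cultures reached saturation at 30 °C; 1 = growth at the plate median or of vehicle wells; lower values mean less growth of the strain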
Settings: growth OD

Measured: normalized growth

CC(=O)OCC1=C(C(=O)O)N2C(=O)[C@@H](NC(=O)CCCC(N)C(=O)O)C2SC1 (some centres not stated)
inactive: S. cerevisiae deletion strains, locus YJR075W, strain HOC1, hits give low values 1.05 | S. cerevisiae deletion strains, locus YKL009W, strain mrt4, hits give low values 0.996 | S. cerevisiae deletion strains, locus YKL068W, hits give low values 1 | S. cerevisiae deletion strains, locus YKL085W, strain MDH1 (second series), hits give low values 0.995 | S. cerevisiae deletion strains, locus YKL085W, strain MDH1, hits give low values 0.995 | S. cerevisiae deletion strains, locus YKL160W, strain elf1, hits give low values 0.998 | S. cerevisiae deletion strains, locus YKL190W, strain CNB1, hits give low values 1.01 | S. cerevisiae deletion strains, locus YKR001C, strain vps1, hits give low values 1.03 | S. cerevisiae deletion strains, locus YKR026C, strain gcn3, hits give low values 0.969 | S. cerevisiae deletion strains, locus YKR091W, strain srl3, hits give low values 0.999 | S. cerevisiae deletion strains, locus YLL001W, strain dnm1, hits give low values 0.973 | S. cerevisiae deletion strains, locus YLL026W, hits give low values 0.996 | S. cerevisiae deletion strains, locus YLL041C, strain sdh2, hits give low values 0.993 | S. cerevisiae deletion strains, locus YLR027C, strain aat2, hits give low values 0.998 | S. cerevisiae deletion strains, locus YLR039C, strain RIC1, hits give low values 1.02 | S. cerevisiae deletion strains, locus YLR058C, strain SHM2, hits give low values 1.02 | S. cerevisiae deletion strains, locus YLR102C, strain apc9, hits give low values 0.997 | S. cerevisiae deletion strains, locus YLR113W, strain HOG1, hits give low values 1.01 | S. cerevisiae deletion strains, locus YLR221C, strain rsa3, hits give low values 0.994 | S. cerevisiae deletion strains, locus YLR258W, strain gsy2, hits give low values 1.02 | S. cerevisiae deletion strains, locus YLR262C, strain YPT6 (second series), hits give low values 0.978 | S. cerevisiae deletion strains, locus YLR262C, strain YPT6, hits give low values 1.02 | S. cerevisiae deletion strains, locus YLR268W, strain sec22, hits give low values 1.01 | S. cerevisiae deletion strains, locus YLR320W, strain mms22, hits give low values 1.01 | S. cerevisiae deletion strains, locus YLR330W, strain CHS5, hits give low values 1.01 | S. cerevisiae deletion strains, locus YLR342W, strain FKS1 (second series), hits give low values 1.04 | S. cerevisiae deletion strains, locus YLR342W, strain FKS1, hits give low values 1.01 | S. cerevisiae deletion strains, locus YLR357W, strain rsc2, hits give low values 0.99 | S. cerevisiae deletion strains, locus YLR370C, strain arc18, hits give low values 1.01 | S. cerevisiae deletion strains, locus YLR371W, strain rom2, hits give low values 1.01 | S. cerevisiae deletion strains, locus YLR384C, strain iki3, hits give low values 0.994 | S. cerevisiae deletion strains, locus YLR418C, strain cdc73, hits give low values 1 | S. cerevisiae deletion strains, locus YML016C, strain PPZ1, hits give low values 1.01 | S. cerevisiae deletion strains, locus YML032C, strain rad52, hits give low values 1.02 | S. cerevisiae deletion strains, locus YML120C, strain ndi1, hits give low values 0.996 | S. cerevisiae deletion strains, locus YML124C, strain tub3, hits give low values 1 | S. cerevisiae deletion strains, locus YMR058W, strain fet3, hits give low values 0.994 | S. cerevisiae deletion strains, locus YMR078C, strain ctf18, hits give low values 1 | S. cerevisiae deletion strains, locus YMR125W, strain sto1, hits give low values 0.996 | S. cerevisiae deletion strains, locus YMR129W, hits give low values 0.988 | S. cerevisiae deletion strains, locus YMR205C, strain PFK2, hits give low values 1.02 | S. cerevisiae deletion strains, locus YMR223W, strain ubp8, hits give low values 1.04 | S. cerevisiae deletion strains, locus YMR231W, strain pep5, hits give low values 0.988 | S. cerevisiae deletion strains, locus YMR263W, strain SAP30, hits give low values 1.04 | S. cerevisiae deletion strains, locus YMR307W, strain GAS1, hits give low values 0.987 | S. cerevisiae deletion strains, locus YNL067W, strain RPL9B, hits give low values 1.01 | S. cerevisiae deletion strains, locus YNL071W, strain lat1, hits give low values 1.01 | S. cerevisiae deletion strains, locus YNL128W, strain TEP1, hits give low values 1.01 | S. cerevisiae deletion strains, locus YNL153C, strain GIM3, hits give low values 1.03 | S. cerevisiae deletion strains, locus YNL183C, strain NPR1, hits give low values 0.946 | S. cerevisiae deletion strains, locus YNL209W, strain ssb2, hits give low values 0.998 | S. cerevisiae deletion strains, locus YNL233W, strain BNI4, hits give low values 1.02 | S. cerevisiae deletion strains, locus YNL248C, strain rpa49, hits give low values 0.996 | S. cerevisiae deletion strains, locus YNL250W, strain rad50, hits give low values 1 | S. cerevisiae deletion strains, locus YNL271C, strain bni1, hits give low values 0.998 | S. cerevisiae deletion strains, locus YNL298W, strain CLA4, hits give low values 1.02 | S. cerevisiae deletion strains, locus YNL307C, strain MCK1, hits give low values 1.01 | S. cerevisiae deletion strains, locus YNL322C, strain KRE1 (second series), hits give low values 0.99 | S. cerevisiae deletion strains, locus YNL322C, strain KRE1, hits give low values 1.01 | S. cerevisiae deletion strains, locus YNR049C, strain mso1, hits give low values 0.996 | S. cerevisiae deletion strains, locus YNR052C, strain pop2, hits give low values 1.02 | S. cerevisiae deletion strains, locus YOL006C, strain TOP1, hits give low values 1 | S. cerevisiae deletion strains, locus YOL012C, strain htz1 0.841 | S. cerevisiae deletion strains, locus YOL147C, strain pex11, hits give low values 0.997 | S. cerevisiae deletion strains, locus YOR001W, strain rrp6, hits give low values 0.998 | S. cerevisiae deletion strains, locus YOR061W, strain CKA2, hits give low values 1.01 | S. cerevisiae deletion strains, locus YOR069W, strain VPS5, hits give low values 1 | S. cerevisiae deletion strains, locus YOR070C, strain gyp1, hits give low values 0.995 | S. cerevisiae deletion strains, locus YOR080W, strain dia2, hits give low values 1 | S. cerevisiae deletion strains, locus YOR083W, strain WHI5, hits give low values 0.993 | S. cerevisiae deletion strains, locus YOR106W, strain vam3, hits give low values 0.999 | S. cerevisiae deletion strains, locus YOR136W, strain idh2, hits give low values 1 | S. cerevisiae deletion strains, locus YOR144C, strain elg1, hits give low values 0.99 | S. cerevisiae deletion strains, locus YOR184W, strain ser1, hits give low values 1.02 | S. cerevisiae deletion strains, locus YOR231W, strain MKK1, hits give low values 1 | S. cerevisiae deletion strains, locus YOR265W, strain rbl2, hits give low values 0.993 | S. cerevisiae deletion strains, locus YOR270C, strain vph1, hits give low values 1.08 | S. cerevisiae deletion strains, locus YOR290C, strain snf2, hits give low values 0.973 | S. cerevisiae deletion strains, locus YOR316C, strain cot1, hits give low values 0.994 | S. cerevisiae deletion strains, locus YPL051W, strain arl3, hits give low values 0.99 | S. cerevisiae deletion strains, locus YPL055C, strain LGE1, hits give low values 1.03 | S. cerevisiae deletion strains, locus YPL078C, strain atp4, hits give low values 0.994 | S. cerevisiae deletion strains, locus YPL106C, strain sse1, hits give low values 0.981 | S. cerevisiae deletion strains, locus YPL240C, strain hsp82, hits give low values 1.01 | S. cerevisiae deletion strains, locus YPL241C, strain CIN2, hits give low values 1.01 | S. cerevisiae deletion strains, locus YPL256C, strain CLN2, hits give low values 0.967 | S. cerevisiae deletion strains, locus YPR119W, strain clb2, hits give low values 1 | S. cerevisiae deletion strains, locus YPR141C, strain kar3, hits give low values 1 | S. cerevisiae deletion strains, locus YPR163C, strain tif3, hits give low values 1 | S. cerevisiae deletion strains, locus YPR167C, strain met16, hits give low values 1 | S. cerevisiae deletion strains, strain wtn01, hits give low values 1 | S. cerevisiae strains, strain wild type, hits give low values 1.02
